In the supplement of paper PMC8728848:
About 410 targets per protein were measured; listed, in parts, are those with the strongest signals and a random draw of the rest.

Legend:
Experiment in all cases: glycan array binding signal (z-score within array); higher = stronger binding
Conditions in all cases: glycan notation: IUPAC condensed, linker removed
[1] = target: Fuc(a1-2)Gal
How it was run: (§1)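 The Consortium for Functional Glycomics database supplied 3228 glycan arrays, of which those lacking an available protein sequence were dropped. The binding signal, a within-array Z-score, was averaged across arrays of the same protein sequence and across linkers. Negative scores can be read as non-binding.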

[2] = target: Fuc(a1-2)Gal(b1-3)GalNAc(b1-3)Gal(a1-4)Gal(b1-4)Glc
How it was run: as §1

[3] = target: Fuc(a1-2)Gal(b1-4)Glc6S
How it was run: as §1

[4] = target: Fuc(a1-2)Gal(b1-4)GlcNAc(b1-3)Gal(b1-4)GlcNAc
How it was run: as §1

[5] = target: Fuc(a1-2)Gal(b1-4)GlcNAc6S
How it was run: as §1

[6] = target: Fuc(a1-2)[GalNAc(a1-3)]Gal(b1-3)GlcNAc(b1-2)Man(a1-3)[Fuc(a1-2)[GalNAc(a1-3)]Gal(b1-3)GlcNAc(b1-2)Man(a1-6)]Man(b1-4)GlcNAc(b1-4)GlcNAc
How it was run: as §1

[7] = target: Fuc(a1-2)[GalNAc(a1-3)]Gal(b1-4)GlcNAc(b1-3)Gal(b1-4)GlcNAc(b1-3)Gal(b1-4)GlcNAc
How it was run: as §1

[8] = target: Fuc(a1-3)GlcNAc
How it was run: as §1

[9] = target: Gal(a1-3)Gal(b1-4)Glc
How it was run: as §1

[10] = target: Gal(a1-3)Gal(b1-4)GlcNAc
How it was run: as §1

[11] = target: Gal(a1-3)GalNAc
How it was run: as §1

[12] = target: Gal(b1-3)GalNAc(a1-3)[Fuc(a1-2)]Gal(b1-4)GlcNAc
How it was run: as §1

[13] = target: Gal(b1-3)GlcNAc
How it was run: as §1

[14] = target: Gal(b1-3)[Fuc(a1-4)]GlcNAc
How it was run: as §1

[15] = target: Gal(b1-3)[Fuc(a1-4)]GlcNAc(b1-3)Gal(b1-4)GlcNAc
How it was run: as §1

[16] = target: Gal(b1-4)GalNAc(b1-3)[Fuc(a1-2)]Gal(b1-4)GlcNAc
How it was run: as §1

[17] = target: Gal(b1-4)Glc6S
How it was run: as §1

[18] = target: Gal(b1-4)GlcNAc(b1-2)Man(a1-3)[Gal(b1-4)GlcNAc(b1-2)Man(a1-6)]Man(b1-4)GlcNAc(b1-4)[Fuc(a1-6)]GlcNAc
How it was run: as §1

[19] = target: Gal(b1-4)GlcNAc(b1-2)Man(a1-6)[GlcNAc(b1-2)Man(a1-3)]Man(b1-4)GlcNAc(b1-4)GlcNAc
How it was run: as §1

[20] = target: Gal(b1-4)GlcNAc(b1-3)[Gal(b1-4)GlcNAc(b1-6)]GalNAc
How it was run: as §1

[21] = target: Gal3S(b1-4)[Fuc(a1-3)]Glc6S
How it was run: as §1

[22] = target: GalNAc(a1-3)GalNAc(a1-3)Gal(a1-4)Gal(b1-4)GlcNAc
How it was run: as §1

[23] = target: GalNAc(b1-3)Gal(a1-4)Gal(b1-4)GlcNAc(b1-3)Gal(b1-4)Glc
How it was run: as §1

[24] = target: GlcNAc(a1-4)Gal(b1-4)GalNAc
How it was run: as §1

[25] = target: GlcNAc(a1-4)Gal(b1-4)GlcNAc(b1-3)Gal(b1-4)[Fuc(a1-3)]GlcNAc(b1-3)Gal(b1-4)[Fuc(a1-3)]GlcNAc
How it was run: as §1

[26] = target: GlcNAc(b1-2)Man(a1-3)[GlcNAc(b1-2)Man(a1-6)]Man(b1-4)GlcNAc(b1-4)[Fuc(a1-6)]GlcNAc
How it was run: as §1

[27] = target: GlcNAc3Prop(b1-4)GlcNAc
How it was run: as §1

[28] = target: Man(a1-2)Man(a1-6)[Man(a1-3)]Man(a1-6)[Man(a1-2)Man(a1-2)Man(a1-3)]Man
How it was run: as §1

[29] = target: Neu5Ac(a2-3)Gal(b1-3)GlcNAc(b1-3)GalNAc
How it was run: as §1

[30] = target: Neu5Ac(a2-3)Gal(b1-4)[Fuc(a1-3)]GlcNAc(b1-3)GalNAc
How it was run: as §1

B1: SRS2 (Toxoplasma gondii), O15695 (protein)
chain: MATRASLARQKTGAACLAVLTASPSVVAAKPWKRWVGVSVILASAFAVGVSAGPPYRYEPEKFTCRPKKGILSQWVSLLYQVQHNITFACEEATPVPTTLISEEHGLMVCAENMTPEECEANPAPLSAFLPGATKEWVTGDSVLTGLKISVPESQYPANAKSFRVGCRHNTKTGNTCMLTIHVEPRDPAVERQEARCSYTENSTLPKIFVTKDSNTMTLACGPHGAPMPESYTENYCSTPDTCDEKPFTSVIPGYLSKWFFGDPKSPLGARVRIPPEQIPSSPQINYFGCTGPTEGEGPKYNCTVPVPLGGGDPSEGSRPGGGSGGGKRGGGQGGGGSLAGFDFRQGSARHSLPSRMALSASALLAMTALAY
glycan array binding signal (z-score) [1]: 0.535 | glycan array binding signal (z-score) [2]: 0.231 | glycan array binding signal (z-score) [3]: 0.222 | glycan array binding signal (z-score) [4]: 0.699 | glycan array binding signal (z-score) [5]: 0.345 | glycan array binding signal (z-score) [6]: -0.13 | glycan array binding signal (z-score) [7]: 0.391 | glycan array binding signal (z-score) [8]: 0.522 | glycan array binding signal (z-score) [9]: -0.428 | glycan array binding signal (z-score) [10]: 0.159 | glycan array binding signal (z-score) [11]: 0.369 | glycan array binding signal (z-score) [12]: -0.437 | glycan array binding signal (z-score) [13]: -0.506 | glycan array binding signal (z-score) [14]: -0.246 | glycan array binding signal (z-score) [15]: -0.495 | glycan array binding signal (z-score) [16]: -0.802 | glycan array binding signal (z-score) [17]: -0.35 | glycan array binding signal (z-score) [18]: 1.54 | glycan array binding signal (z-score) [19]: 1.51 | glycan array binding signal (z-score) [20]: 6.82 | glycan array binding signal (z-score) [21]: 2.13 | glycan array binding signal (z-score) [22]: 0.55 | glycan array binding signal (z-score) [23]: -0.134 | glycan array binding signal (z-score) [24]: -0.448 | glycan array binding signal (z-score) [25]: 2.07 | glycan array binding signal (z-score) [26]: 14.3 | glycan array binding signal (z-score) [27]: 0.829 | glycan array binding signal (z-score) [28]: 0.304 | glycan array binding signal (z-score) [29]: 1.3 | glycan array binding signal (z-score) [30]: 1.72
